# This is one part of a sample in which hits are shown more often than they occur.
# HT1080 IDH1KD tx: toxicity to HT-1080 IDH1 knockdown cells (counter line) | HT-1080 IDH1 knockdown viability, ATP luminescence, 48 h | Potency, µM (titrated, usually from 46.1 µM), inactives show at the highest dose activity, negative = toxicity, usual class: cytotoxic | hit rate 2% among 360,000;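 note: potency is the fitted concentration of half-maximal effect; 0% = DMSO wells and -100% = cell-free medium wells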
#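 IDH1KD HT-1080 cells, 750/well, RPMI + 5% FBS; compound pinned after 2 h settling; 48 h, 37 °C; CellTiter-Glo luminescence; % activity normalised to DMSO and no-cell wells; curves fitted, classed by r2 and efficacy.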
# ALOX12 inh: blocks human arachidonate 12S-lipoxygenase | P18054 | purified 12hLO, xylenol orange hydroperoxide absorbance | Potency, µM (series often up to 108 µM), for inactives: at the top dose activity change, negative = inhibition, actives largely listed as inhibitors | hit rate 1.1% among 580,000 | AID 1671190; note: potency is the fitted concentration of half-maximal effect
# Target sequence (P18054 whole entry, looked up): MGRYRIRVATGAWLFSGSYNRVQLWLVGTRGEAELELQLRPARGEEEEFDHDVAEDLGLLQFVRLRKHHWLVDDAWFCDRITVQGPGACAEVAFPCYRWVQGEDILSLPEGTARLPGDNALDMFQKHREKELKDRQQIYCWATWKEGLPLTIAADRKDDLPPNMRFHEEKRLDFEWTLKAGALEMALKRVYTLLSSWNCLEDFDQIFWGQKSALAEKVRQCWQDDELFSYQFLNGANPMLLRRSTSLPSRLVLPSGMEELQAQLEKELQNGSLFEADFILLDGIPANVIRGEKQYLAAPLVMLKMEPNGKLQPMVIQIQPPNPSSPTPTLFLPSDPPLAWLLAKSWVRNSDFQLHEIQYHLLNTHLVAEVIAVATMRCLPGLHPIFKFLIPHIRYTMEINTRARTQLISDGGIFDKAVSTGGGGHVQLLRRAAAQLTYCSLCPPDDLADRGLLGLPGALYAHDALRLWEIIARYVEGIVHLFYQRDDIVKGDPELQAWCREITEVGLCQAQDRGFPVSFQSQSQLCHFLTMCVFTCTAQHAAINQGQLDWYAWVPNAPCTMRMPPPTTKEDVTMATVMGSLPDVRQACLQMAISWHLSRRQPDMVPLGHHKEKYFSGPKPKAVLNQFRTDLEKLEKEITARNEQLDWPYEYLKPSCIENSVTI
#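 Purified human 12hLO (150 nM final) in 25 mM Hepes, 0.01% Triton X-100, pH 7.0 was preincubated 15 min at room temperature with compound. Then 40 uM arachidonic acid was added, 30 min. Hydroperoxide was read by Fe-XO absorbance ratio 573/405 nm.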
# HT1080-NT tox: kills 2HG-producing HT-1080-NT fibrosarcoma cells. HT-1080-NT fibrosarcoma viability, CellTiter-Glo ATP luminescence, 48 h. Potency, µM (highest dose often 46.1 µM), inactives show top-dose activity, negative = less viability, hits mostly cytotoxic. hit rate 1.6% among 360,000. AID 686970;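 note: NT is the 2HG producing partner of a matched IDH1 knockdown line; potency is the fitted concentration of half-maximal effect; 0% = DMSO-treated cells and -100% = media-only wells without cells; nearly all actives have a fitted effect of over 55% in size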
#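 A 48-hour cytotoxicity screen used HT-1080-NT cells plated 2 hours before compound delivery. ATP-based CellTiter-Glo luminescence measured viability, normalized to DMSO and no-cell controls.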
# DT40 TDP1 CPT: growth inhibition of DT40 Tdp1-/-;hTDP1 cells with camptothecin (screen for TDP1 inhibitors) | chicken DT40 Tdp1-/-;hTDP1 cells + 20 nM CPT, ATP luminescence, 48 h | Potency, µM (top dose mostly 46.2 µM), for the others: top-dose activity change, negative = growth inhibition, actives largely listed as inhibitors | hit rate 12% among 420,000 | AID 686979; note: potency is the fitted concentration of half-maximal effect; nearly all actives have a fitted effect of over 55% in size
#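 Cell growth measured by CellTiter-Glo luminescence after a minimum 48 h, 37 C compound exposure with 20 nM CPT in Tdp1-knockout DT40 cells stably expressing hTDP1, seeded 400/well; qHTS titration format.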
# IL1B secr inh: blocks inflammasome-driven IL-1 beta release; THP-1 LPS/ATP IL-1B secretion, AlphaLISA, 16 h; hits give low values; activity change, % at 57.5 µM; hit rate 4.7% among 360,000; AID 743279; in the data active = activity change below about -50%; inconclusive = mostly about -30% to -49%
#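 THP-1 cells pretreated 1 hr with compounds (up to 57.5 uM final), then stimulated with LPS (250 ng/mL final) plus ATP (1.25 mM final); secreted IL-1B measured by AlphaLISA after 16 hr, decreased signal indicating inhibition.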
# TDP1 cell noCPT: qHTS for Inhibitors of human tyrosyl-DNA phosphodiesterase 1 (TDP1): qHTS in cells in absence of CPT | Potency, µM (series often up to 46.2 µM), inactives show at the top dose activity change, negative = growth inhibition, actives largely listed as inhibitors | DT40 Tdp1-/- hTDP1 cells, no CPT, ATP luminescence, 48 h | hit rate 15% among 420,000; note: potency is the fitted concentration of half-maximal effect; nearly all actives have a fitted effect of over 55% in size
#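 Readout: luminescence from CellTiter-Glo after 30 min in the dark at RT. Cells: DT40 Tdp1-/- with stable hTDP1, 400/well. Exposure: compounds alone, ≥48 hr, 37 °C.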
# An asterisk follows results filed as active; i = inactive; ? = inconclusive; . = no result shown; [ ] = dose if it differs, or a comment. Unless noted, calls come from the whole dose curve; as a rule, active = well fitted curve in the direction sought with a large enough effect; inconclusive = small, poorly fitted or top-dose-only effect, or another doubt; inactive = no such curve, though single readings can be large; an effect the other way counts as inactive or inconclusive. Unless noted, % is set by controls: 0 for no effect and ±100 for the full control effect.
SMILES,HT1080 IDH1KD tx,ALOX12 inh,HT1080-NT tox,DT40 TDP1 CPT,IL1B secr inh,TDP1 cell noCPT
COc1ccc(/C=C/C(=O)c2cc(Cl)ccc2O)c(OC)c1,-16%,-18%,-8%,?,-100*,?
Cc1ccc(S(=O)(=O)N(CC(=O)N2CCCC2)Cc2ccc(Br)cc2)cc1,.,-23%,.,.,.,.
COc1cccc(C(N)c2nc(-c3csc4ccccc34)cs2)c1 (stereo unspecified),?,.,?,3.7µM*,74,2.9µM*
COCCN(CC1CCCN(C2Cc3ccccc3C2)C1)C(=O)CCC(N)=O (stereo unspecified),-15%,-10%,-10%,6%,-52*,?
Cc1cc(-c2ccccc2)c2c(=O)[nH][nH]c2n1,2%,?,4%,-1%,9,6%
O=C(NC1=NCCS1)C12CC3CC(CC(C3)C1)C2,-12%,-1%,-14%,-3%,26,-34%
COc1ccc(OC)c(N2CC(O)(c3cccs3)[N+]3=C2SCCC3)c1 (stereo unspecified),-1%,7%,-1%,-10%,-15,-13%
O=C(NCCCN1CCN(c2ccc(F)cc2)CC1)c1cc2c(Cl)nc3ccccc3c2s1,.,-3%,.,7.3µM*,.,4.6µM*
COC(=O)c1ccc(C(=O)NC2CCCc3c2cnn3-c2cc(F)cc(F)c2)nc1 (stereo unspecified),16µM*,-14%,?,2.9µM*,i,2.1µM*
Cc1cc(C(=O)OCC(=O)N2CCN(C(=O)c3ccco3)CC2)c(C)n1-c1ccc(F)cc1,16%,14%,4%,-16%,-22,?
CSc1ccc(/C=C(/NC(=O)c2ccc(C)cc2)C(=O)Nc2cccc(C)c2)cc1,0%,-8%,1%,7.3µM*,37,7.3µM*
O=C(c1nnc(COc2ccc3cnccc3c2)n1-c1ccccc1)N1CCC[C@@H]1c1cccc(F)c1,.,16%,.,.,.,.
Cc1ccc(C(=O)N/N=C/c2nc3ccccc3n2C)cc1,10µM*,-15%,8.9µM*,?,29,18µM*
Cc1cc(OS(C)(=O)=O)cc2c1C(=O)/C(=C/c1ccncc1)O2,.,-25%,.,.,.,.
Cc1cccc2cc(CN(CCCO)C(=O)Nc3ccc(Cl)cc3)c(=O)[nH]c12,?,2%,?,?,?,21µM*
COc1ccccc1/C=C1\SC(=S)N(CCC(=O)N2CCCCC2CCO)C1=O (stereo unspecified),-13%,-17%,-4%,16µM*,?,?
O=C(CC(CC(=O)c1ccc(Br)cc1)c1cccnc1)c1ccc(Br)cc1,13%,0%,?,15µM*,10,15µM*
Cc1ccc2nc(NC(=O)c3ccc(Cl)s3)sc2c1,11%,1%,0%,21µM*,-13,?
Cc1ccc(C)c(C(=O)CSc2nnnn2-c2cccnc2)c1,2%,54%,11%,-10%,-7,16µM*
COc1ccc(S(=O)(=O)N2CCN(Cc3cccc(C(F)(F)F)c3)CC2)cc1OC,.,-4%,.,.,.,.
CC(=O)c1cccc(NC(=O)c2sc(-n3nc(C)c(CCC(C)C)c3C)nc2C)c1,.,?,.,13µM*,.,?
COc1ccc(CNC(=O)c2c(O)c3cc(OC)c(OC)cc3[nH]c2=O)cc1OC,20%,0%,17%,-15%,0,-2%
CCOC(=O)CN(C)Cc1cc(=O)oc2cc(C)c(Cl)cc12,.,-13%,.,.,.,.
CCCNC(=O)C1(C)CCN(Cc2ccc(OCc3ccccc3)cc2)C1 (stereo unspecified),-6%,?,-28%,23µM*,-21,18µM*
CCCCN(C)C(=O)C1CCN(CC(C)c2ccccc2)CC1 (stereo unspecified),.,1µM*,.,.,.,.
SMILES,HT1080 IDH1KD tx,ALOX12 inh,HT1080-NT tox,DT40 TDP1 CPT,IL1B secr inh,TDP1 cell noCPT
O=C(NCc1ccc(OCC(F)(F)F)cc1)C1CCN(c2nc3ccccc3o2)CC1,.,7%,.,.,.,.
O=C(NCCN1CCN(c2cccc(Cl)c2)CC1)Nc1ccccc1C(F)(F)F,.,1%,.,?,.,18µM*
CC(=O)Nc1cccc(C(=O)NC2CCCc3c2cnn3-c2ccc(C(C)(C)C)cc2)c1 (stereo unspecified),?,-1%,-26%,?,57,?
O=C(Nc1ccc2c(c1)OCO2)N1CCN(c2cccc(C(F)(F)F)c2)CC1,-1%,-14%,-4%,9.2µM*,-25,21µM*
COc1ccccc1CCNC(=O)c1cc(C2CC2)nc2c1cnn2C(C)C,1%,?,4%,?,-11,23µM*
CCOc1ccc(S(=O)(=O)N2CCOCC2)cc1NC(=O)CCOc1ccc(C(C)(C)C)cc1,3%,?,-3%,?,7,?
O=C(c1nc(-c2cccc3[nH]ccc23)no1)N1CCCC1,.,5%,.,.,.,.
CCOC(=O)N1CCC(NC(=O)C2CCN(C(=O)c3cc4oc(C)cc4n3Cc3c(F)cccc3Cl)CC2)CC1,-11%,-13%,0%,?,23,15µM*
C#CCOCCOCCOCCNc1nc(N2CCOCC2)nc(N2CCN(C(=O)[C@H](CCCCN)n3cc(CCCC)nn3)CC2)n1,11%,35µM*,11%,0.21µM*,12,1.3µM*
Nc1nc(SCc2ccccc2)c2ncn(C3CCCCC3)c2n1,-12%,-19%,?,?,-78*,29µM*
O=S(=O)(Cc1ccc(F)cc1Cl)CC(O)c1ccccc1 (stereo unspecified),.,-18%,.,.,.,.
O=C(NNC1=C(C(=O)C(F)(F)F)CCC1)c1ccccc1O,?,52%,23µM*,16µM*,82,21µM*
O=C(NCCc1ccc(Cl)cc1)C1CCCN(c2ncnc3c2nc2n3CCCCC2)C1 (stereo unspecified),8%,-21%,14%,?,42,?
O=C(COC(=O)c1c2c(nc3ccccc13)/C(=C\c1ccco1)CC2)NC1CCCC1,-12%,7.1µM*,0%,16µM*,-13,23µM*
COc1ccc(N2CC(C(=O)N3CCC(C(=O)N4CCOCC4)C3)NC2=O)cc1 (stereo unspecified),.,48%,.,.,.,.
CCC(C(=O)N1CCCCCC1)n1nc(C)n2c(cc3occc32)c1=O (stereo unspecified),-1%,-9%,-5%,-18%,-6,0%
